# Source: PubChem BioAssay
# An excerpt weighted towards active compounds, which were near 4% of everything screened.
# NALP1 inh – NALP1 inflammasome inhibitors in reconstituted yeast, colorimetric, S. cerevisiae, triplicate retest. AID 2071, 2009. S. cerevisiae NALP1/ASC/caspase-1 growth, X-gal OD620, 72 h. hit rate 0.61% among 280,000. inhibition, % at 10 µM; in the data active = inhibition mostly above about 24%, no sharp cut-off; inactive = mostly below about 32%
# NALP3 yeast inh – NALP3 inflammasome inhibitors in reconstituted yeast, primary screen, luminescence, uHTS; Yeast reconstituted NLRP3/ASC/caspase-1, beta-gal luminescence, 24 h; inhibition, % at 10 µM; hit rate 0.39% among 330,000; AID 2825, 2010;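 active = inhibition of 50% or more; inactive = inhibition below 50%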
# tim23-1 inh – growth inhibitors of tim23-1 mutant yeast, primary screen, luminescence, uHTS; S. cerevisiae tim23-1 growth, BacTiter-Glo luminescence, 24 h; inhibition, % at 20 µM; hit rate 1.3% among 330,000; AID 463212, 2010;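 active = growth inhibition of the mutant yeast at or above 50%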;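 note: temperature-sensitive mutant grown at 25 °C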
# tim10-1 inh – growth inhibitors of tim10-1 mutant yeast, primary screen, luminescence, uHTS; hit rate 2.2% among 330,000; S. cerevisiae tim10-1 ts strain growth, BacTiter-Glo, 24 h; AID 463190, 2010; inhibition, % at 20 µM;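 active = inhibition of at least 40%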;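 note: mutant grown at 25 °C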
# TIM10 inh – growth inhibitors of isogenic TIM10 control yeast, primary screen, counter-screen for tim10-1 yeast inhibitor project, luminescence, uHTS; AID 463195, 2010; inhibition, % at 10 µM; S. cerevisiae TIM10 strain growth, BacTiter-Glo luminescence, 24 h; hit rate 1.4% among 330,000;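 active = inhibition of 40% or more at the single tested concentration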;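 note: wild-type TIM10 isogenic control strain grown at permissive 25 °C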
# tim10-1 conf – growth inhibitors of tim10-1 mutant yeast, confirmation, single concentration, luminescence, S. cerevisiae; AID 463213, 2010; shares compounds with tim10-1 inh; hit rate 56% among 7,400; S. cerevisiae tim10-1 ts strain growth, BacTiter-Glo, 24 h; inhibition, % at 20 µM;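 active = inhibition of yeast growth at or above a set limit in either of two repeat tests at 20 µM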;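 note: tim10-1 mutant grown at permissive 25 °C to find synthetic lethal compounds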
# Hits are given with their value; - = inactive; . = no result shown.
SMILES,NALP1 inh,NALP3 yeast inh,tim23-1 inh,tim10-1 inh,TIM10 inh,tim10-1 conf
Cc1nn(C(=O)c2ccc3c(c2)OCO3)c(N)c1-c1ccccc1,-,-,-,41,-,-
CSc1ccc(/C=N/NC(=O)CNc2ccc3ccccc3c2)cc1,-,-,-,45.9,-,43.5
CCNC(=S)N/N=C/c1c(Cl)cccc1Cl,-,-,-,41,-,-
CC(=O)NNC(=S)NC(=O)c1ccccc1,-,-,-,-,-,.
CCCOc1cc(N)ccc1C(=O)OCCN(CC)CC,.,-,-,-,-,.
CCCn1nnc(NC(=O)c2cccc(OCc3ccccc3)c2)n1,-,-,-,44,-,36
COc1ccc(-c2nc3ccccn3c2NCc2ccc3c(c2)OCO3)cc1,-,-,-,42,-,-
CCCCN=c1scc(-c2ccc3c(c2)NC(=O)CO3)n1N=C1CCCC1,-,-,-,43.8,-,-
c1ccc(CN2c3ccccc3-c3nc4ccccc4n3C2c2ccccn2)cc1 (centres undefined),-,-,-,-,-,.
Cc1ccc(C(=O)OCC(=O)NCC2COc3ccccc3O2)cc1 (centres undefined),.,-,-,-,-,.
Cc1ccc(SCC2(O)CCN(S(=O)(=O)c3ccc(Cl)cc3)CC2)cc1,-,-,-,41,-,-
S=C(NCCc1cccc(Cl)c1)NC1CCCCC1,-,-,-,40.2,-,-
COCCN(CCOC)c1nc(-c2ccc(C)cc2)nc2ccccc12,-,-,-,-,-,.
CC(CC(=O)Nc1ncc([N+](=O)[O-])s1)c1ccccc1 (centres undefined),-,-,-,43,-,52
CC(OC(=O)Cc1ccc(Cl)cc1)C(=O)NC1CCCCC1C (centres undefined),.,-,-,-,-,.
O=C(O)c1ccc2c(c1)C(=O)N(CCc1c[nH]c3ccccc13)C2=O,-,-,-,97.9,-,-
NS(=O)(=O)c1ccc(CCNC(=O)c2ccc3ccccc3n2)cc1,-,-,-,-,-,.
COc1ccc(-n2nnnc2-c2cccc(OC)c2)cc1,-,-,-,44,-,-
N#Cc1cccc(NC(=S)Nc2ccccc2)c1,-,-,-,-,-,.
CCn1c(SCc2c(F)cccc2Cl)nnc1-c1ccco1,-,-,-,49.0,-,41.1
Cc1ccc(C(=O)COC(=O)C2CC3CCCC(C2)C3=O)cc1[N+](=O)[O-] (centres undefined),.,-,-,-,-,.
Cc1nn(-c2ccccc2)c2c1c(C)c(CCC(=O)N1CCOCC1)c(=O)n2C,-,-,-,41,-,-
CCOc1ccc(NC(=O)CCCNC(=O)Cn2cnc3sc(C)c(C)c3c2=O)cc1,-,-,-,-,-,.
CCCCCC(=O)NNC(=S)NC(=O)c1ccccc1[N+](=O)[O-],-,-,-,43,-,-
CCCc1c(C)c(C#N)c2nc3ccccc3n2c1NCCCN1CCOCC1,-,-,-,-,-,.
SMILES,NALP1 inh,NALP3 yeast inh,tim23-1 inh,tim10-1 inh,TIM10 inh,tim10-1 conf
COc1cc2nc(-c3ccc(Br)o3)oc(=O)c2cc1OC,-,-,-,-,-,.
N/C(=N\OC(=O)COc1ccc(Br)cc1)c1cccc([N+](=O)[O-])c1,.,-,-,-,-,.
Cc1ccc(F)cc1NCC(=O)Nc1ccc(Cl)cc1F,-,-,-,-,-,.
CC1=N/C(=C\c2ccc([N+](=O)[O-])cc2)C(=O)N1c1ccc(F)cc1F,-,-,-,-,-,.
CCc1ccc(Nc2n[n+](-c3ccccc3)c(/C=C/c3ccccc3)s2)cc1,-,-,-,43,-,-
CC1=CC(C)(C)N(C(=O)C(C)N2C(=O)c3ccccc3C2=O)c2ccc(C)cc21 (centres undefined),-,-,-,-,-,.
COc1ccccc1C(=O)NC(CCSC)C(=O)NNC(=O)c1ccncc1 (centres undefined),.,-,-,-,-,.
